The values below come from the supplement of paper PMC5662767.

Structures can show the parent of a compound that is named as a salt.

The test system of this assay is Drosophila S2 cl14 SmoIP sensor cells. Put plainly: normalized SmoIP GFP fluorescence (untreated unstimulated = 0%, untreated Hh-stimulated = 100%); higher = more Smo activation sensor fluorescence. The note with it: compound concentration: 2 uM, 24 h.
The mark [1] stands for this setting: stimulation: Hh conditioned medium (+Hh).
Setting [2] is: stimulation: mock conditioned medium (-Hh).
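Also: flow cytometry read-out as median GFP intensity of gated cells, compounds added 30 min before Hh-conditioned or mock medium, mock-treated cells serving as unstimulated baseline.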

As to `c1ccc2c(c1)CCCC2C1=NCCN1` (stereo not drawn) [tetrahydrozoline-hcl], the “normalized SmoIP GFP fluorescence” value was 115% under setting [1] and -0.491% under setting [2].
Taken in the same sequence, the figures for `COc1cc([C@@H]2c3cc4c(cc3[C@@H](O[C@@H]3O[C@@H]5CO[C@@H](C)O[C@H]5[C@H](O)[C@H]3O)[C@H]3COC(=O)[C@H]23)OCO4)cc(OC)c1OP(=O)(O)O` [Etopophos] were 178% and 28.7%.
Taken in the same sequence, the figures for `O=C(NOCC1CC1)c1ccc(F)c(F)c1Nc1ccc(I)cc1Cl` were 112% and 10.7%.
With `CC(C)(C)NS(=O)(=O)c1cncc(-c2cc(F)c3nc(N)nn3c2)c1`, the “normalized SmoIP GFP fluorescence” value was 104% under setting [1] and -4.47% under setting [2].
Take `CC(C)(O)[C@H]1CC[C@@](C)([C@H]2[C@@H](O)C[C@@]3(C)[C@@H]4C[C@H](O[C@@H]5O[C@H](CO)[C@@H](O)[C@H](O)[C@H]5O)[C@H]5C(C)(C)[C@@H](O[C@@H]6OC[C@@H](O)[C@H](O)[C@H]6O)CC[C@@]56C[C@@]46CC[C@]23C)O1` [astragaloside-a]: the “normalized SmoIP GFP fluorescence” value was 120% under setting [1] and -16.8% under setting [2].
Taken in the same sequence, the figures for `CC(C)C1CCC(C(=O)N[C@H](Cc2ccccc2)C(=O)O)CC1` (stereo partly drawn) [Nateglinide(Starlix)] were 110% and -4.71%.
Consider `O=C1c2ccccc2C(=O)c2c1ccc(O)c2O` [Alizarin], for which the “normalized SmoIP GFP fluorescence” value was 141% under setting [1] and -7.96% under setting [2].
For the molecule `NC(=O)[C@@H](CCC(F)(F)F)N(Cc1ccc(-c2ncon2)cc1F)S(=O)(=O)c1ccc(Cl)cc1`, the “normalized SmoIP GFP fluorescence” value was determined as 116% under setting [1] and 0.489% under setting [2].
Taken in the same sequence, the figures for `CC(C)(C)NC(=O)[C@H]1CC[C@H]2[C@@H]3CC[C@H]4NC(=O)C=C[C@]4(C)[C@H]3CC[C@]12C` [Finasteride] were 77.5% and -9.32%.
As for `O=C(Nc1c(Cl)cncc1Cl)c1ccc(OC(F)F)c(OCC2CC2)c1` [Roflumilast(Daxas)], the “normalized SmoIP GFP fluorescence” value runs as follows: under setting [1], 134%; under setting [2], -8.23%.
On to `CN(C)C(=O)C(CCN1CCC(O)(c2ccc(Cl)cc2)CC1)(c1ccccc1)c1ccccc1` [Loperamide-hydrochloride], for which the “normalized SmoIP GFP fluorescence” value stood at 106% under setting [1] and 7.46% under setting [2].
In the case of `COC(=O)C1=C(C#N)NC(C)=C(C(=O)OC(C)C)C1c1cccc([N+](=O)[O-])c1` (stereo not drawn) [nilvadipine-arc029], the “normalized SmoIP GFP fluorescence” value by setting is: under setting [1], 110%; under setting [2], -17%.
Taken in the same sequence, the figures for `OCCn1cc(-c2cnc3nnn(Cc4ccc5ncccc5c4)c3n2)cn1` were 110% and 1.03%.
For `C[C@H](Nc1ncnc2nc[nH]c12)c1cc2cccc(Cl)c2c(=O)n1-c1ccccc1`, the “normalized SmoIP GFP fluorescence” value was 98% under setting [1] and -4.24% under setting [2].
Take `CC1=C(/C=C/C(C)=C/C=C/C(C)=C\C(=O)O)C(C)(C)CCC1` [Isotretinoin]: the “normalized SmoIP GFP fluorescence” value by setting is: under setting [1], 106%; under setting [2], -7.27%.
Consider `COc1ccc2c(c1)C(=O)N(CCc1ccc(S(=O)(=O)NC(=O)NC3CCCCC3)cc1)C(=O)C2(C)C` [gliquidone], for which the “normalized SmoIP GFP fluorescence” value reads like this: under setting [1], 105%; under setting [2], -4.01%.
Taken in the same sequence, the figures for `CNC[C@H](O)c1cccc(O)c1` [Phenylephrine-hydrochloride] were 108% and -14.9%.
Taken in the same sequence, the figures for `Cc1cccc(Nc2ccccc2C(=O)O)c1C` [mefenamic-acid] were 111% and -1.23%.
In the case of `CO[C@H]1C[C@@H]2CC[C@@H](C)[C@@](O)(O2)C(=O)C(=O)N2CCCC[C@H]2C(=O)O[C@H]([C@H](C)C[C@@H]2CC[C@@H](O)[C@H](OC)C2)CC(=O)[C@H](C)/C=C(\C)[C@@H](O)[C@@H](OC)C(=O)[C@H](C)C[C@H](C)/C=C/C=C/C=C/1C` [Rapamycin], the “normalized SmoIP GFP fluorescence” value by setting is: under setting [1], 26.9%; under setting [2], 19.1%.
Taken in the same sequence, the figures for `CC(=O)c1cc([N+](=O)[O-])c(Sc2cccc(Cl)c2Cl)s1` were 108% and -4.24%.
Take `CCCCN(Cc1ccc(C(=O)NO)cc1)C(=O)Nc1ccccc1` [nexturastat-a]: the “normalized SmoIP GFP fluorescence” value is 105% under setting [1] and 6.74% under setting [2].
Taken in the same sequence, the figures for `COc1ccccc1N1CCN(CCN(C(=O)C2CCCCC2)c2ccccn2)CC1` were 125% and 7.01%.
Regarding `Cn1cc(-c2ccc3c(c2)CCN3C(=O)Cc2cccc(C(F)(F)F)c2)c2c(N)ncnc21`, the “normalized SmoIP GFP fluorescence” value under setting [1] worked out at 131% and the “normalized SmoIP GFP fluorescence” value under setting [2] worked out at 39.3%.
The corresponding values for `Cc1ccc(S(=O)(=O)c2ccc([N+](=O)[O-])o2)cc1` are 144% and 21.3%.
Taken in the same sequence, the figures for `COC(=O)N[C@@H](C)CNc1nccc(-c2cn(C(C)C)nc2-c2cc(Cl)cc(NS(C)(=O)=O)c2F)n1` were 170% and 48.8%.
Taken in the same sequence, the figures for `C[C@H](NC(=O)Cc1cc(F)cc(F)c1)C(=O)N[C@H](C(=O)OC(C)(C)C)c1ccccc1` were 146% and 4.93%.
On to `CCN(Cc1ccncc1)C(=O)C(CO)c1ccccc1` (stereo not drawn) [tropicamide], for which the “normalized SmoIP GFP fluorescence” value by setting is: under setting [1], 104%; under setting [2], -2.82%.
In the case of `Cc1cccc(-c2[nH]c(C(C)(C)C)nc2-c2ccc3nccnc3c2)n1`, the “normalized SmoIP GFP fluorescence” value by setting is: under setting [1], 102%; under setting [2], -5.22%.
Regarding `O=C(Nc1cccnc1)N1CCC(Cc2cccc(Oc3ccc(C(F)(F)F)cn3)c2)CC1`, the “normalized SmoIP GFP fluorescence” value under setting [1] worked out at 116% and the “normalized SmoIP GFP fluorescence” value under setting [2] is -0.297%.
As for `O=C(Oc1cc(S(=O)(=O)c2ccccc2)ccc1[N+](=O)[O-])c1ccc(Cl)cc1`, the “normalized SmoIP GFP fluorescence” value is, setting by setting: under setting [1], 146%; under setting [2], 7.6%.
Taken in the same sequence, the figures for `CS(=O)(=O)c1cccc(CNc2nc(Nc3ccc4c(c3)CCC(=O)N4)ncc2C(F)(F)F)c1` were 209% and 71.5%.
Taken in the same sequence, the figures for `COc1cc2ncnc(Nc3cccc(Cl)c3)c2cc1OC` [ag-1478-tyrphostin-ag-1478] were 157% and -12.9%.
The corresponding values for `CN1CCN(c2ccc3nc(-c4c(N)c5c(F)cccc5[nH]c4=O)[nH]c3c2)CC1` are 63.2% and 69.1%.
Take `N#Cc1cc(CN2CCC(Nc3ncnc4sc(Cl)cc34)CC2)ccc1F`: the “normalized SmoIP GFP fluorescence” value under setting [1] was determined as 129% and the “normalized SmoIP GFP fluorescence” value under setting [2] is -12.6%.
